Drawing on PubChem BioAssay (EPA / NIEHS), this text covers outcome for 14 molecules.

Activity calls are given as the source filed them. Rule for the calls: active = hit-call score of the fitted dose curve at least 0.9, where 1 is the maximum; inactive = score below 0.9.

This assay is described as follows: BSK_BF4T_SRB: Viability Assessment in the BioMAP Diversity Plus: BF4T Assay (AID 2284274). The following applies: primary human bronchial epithelial cells with fibroblasts. As for the experimental part: BSK_BF4T is a cell-based, multiplexed-readout assay that uses bronchial epithelial cells and dermal fibroblasts, a human vascular primary cell, with measurements taken at 24 hours after chemical dosing in a microplate: 96-well plate.BSK_BF4T_SRB is an assay component measured in the BSK_BF4T assay. It measures 0.1% sulforhodamine related to cell death using Sulforhodamine staining technology.Data from the assay component BSK_BF4T_SRB was analyzed at the endpoint, BSK_BF4T_SRB, in the positive analysis fitting direction relative to DMSO as the negative control and baseline of activity. Using a type of viability reporter, gain or loss-of-signal activity can be used to understand protein changes. To generalize the intended target to other relatable targets, this assay endpoint is annotated to the 'cell morphology' intended target family, where the subfamily is 'cell conformation'.
The levels of cell surface (or secreted, indicated by the prefix "s") biomarker endpoints were measured by ELISA. Overt cytotoxicity to cells in confluent adherent cultures (all systems other than the BT system) was assessed by measuring total protein levels using sulforhodamine B (SRB) staining in parallel cultures at the time of biomarker measurements, indicated as SRB endpoints. For proliferation assays for adherent cell types, individual cell types are cultured at sub-confluence and relative cell numbers quantified by SRB staining at time points optimized for each system (48 h: 3C and CASM3C systems; 72 h: BT and HDF3CGF systems; 96 h: SAg system). SRB was performed by staining cells with 0.1% SRB after fixation with 10% TCA and reading wells at 560 nm.Viability and proliferation of PBMC (T cells) was quantified by Alamar Blue reduction for the SAg and BT systems. For PBMC viability (referred to as PBMC Cytotoxicity within the assay endpoint names), cells were plated (75,000/well in a 96-well plate) and then chemical samples added for 1 h before addition of activators, SEB and TSST-1 (20 ng/mL final concentration each). Cells were incubated for 90 h. Then, Alamar Blue (20 uL/well) (Invitrogen, Cat DAL1100) was added for 6 h, and the plates were read with a fluorescence microplate reader at 546/580 nm (excitation/emission). For PBMC proliferation, cells were plated and activated as above but incubated for only 16 h prior to addition of Alamar Blue. Plates were read after 6 h.
Turning to `OCC(F)(F)OC(F)(F)C(F)(F)OC(F)(F)C(F)(F)OC(F)(F)CO`, the outcome was inactive.
For the molecule `OCC(F)(F)OC(F)(F)C(F)(F)OC(F)(F)CO`, the result was inactive.
With `COC(=O)C(F)(F)C(F)(F)OC(F)(C(F)(F)F)C(F)(F)OC(F)=C(F)F` (centres undefined) the entry was “inactive”; with `O=C(O)C(F)(F)C(F)(F)C(=O)O`, “inactive”; with `NC(=O)C(F)(F)C(F)(F)F`, “inactive”.
On to `O=C(O)C(F)(OC(F)(F)C(F)(F)C(F)(F)F)C(F)(F)F` (centres undefined), for which the outcome was inactive.
On to `O=S(=O)(F)C(F)(F)C(F)(F)C(F)(F)C(F)(F)C(F)(F)C(F)(F)C(F)(F)C(F)(F)F`, for which the outcome was inactive.
For the molecule `CC(O)C(F)(F)C(F)(F)F` (centres undefined), the outcome was inactive.
For the molecule `O=C(O)C(F)(F)OC(F)(F)C(F)(F)OC(F)(F)F`, the result was inactive.
Take `O=C(O)C=CC(F)(C(F)(F)F)C(F)(F)F`: the result was inactive.
As to `FC(F)(F)C(F)(C(F)(F)F)C(F)(F)C(F)(F)CC1CO1` (centres undefined), the result was inactive.
Consider `OCC(F)(F)OC(F)(F)C(F)(F)OC(F)(F)C(F)(F)OC(F)(F)F`, for which the result was inactive.
With `C=CC(=O)OCC(F)(F)C(F)F` the entry was “inactive”; with `O=C(O)C(F)(F)OC(F)(F)C(F)(F)OC(F)(F)C(=O)O`, “inactive”.
